From PubChem BioAssay (NCI)
About 79,000 compounds went through this panel and 15% of them were active in at least one assay; those are over-represented in the sample as a whole. Activity calls are given as the source filed them. Rule as the data show it: active = growth inhibition above about 70%; inactive = the rest.

Assays:
[1] = NCI Yeast Anticancer Drug Screen. Data for the sgs1 strain (AID 173);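 also: 0% = growth of vehicle-only control cultures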; details: S. cerevisiae sgs1 mutant, stronger effect = higher value
Summary of the method: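 Relative growth inhibition, referenced to vehicle, was determined in a yeast strain with a defined alteration affecting DNA damage repair or cell cycle control after compound exposure.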

[2] = NCI Yeast Anticancer Drug Screen. Data for the mlh1 rad18 strain (AID 175); details: S. cerevisiae mlh1 rad18 strain growth inhibition, stronger effect = higher value
Summary of the method: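 In this whole-cell yeast screen, a strain with altered DNA damage repair is challenged with compound, and its growth is measured against matched vehicle-treated controls.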

[3] = NCI Yeast Anticancer Drug Screen. Data for the rad18 strain (AID 177); details: S. cerevisiae rad18 mutant growth inhibition, stronger effect = higher value
Summary of the method: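 Screen uses a yeast strain with a defined lesion in DNA damage repair; compound effect is read as loss of growth compared to untreated vehicle cultures.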

[4] = NCI Yeast Anticancer Drug Screen. Data for the rad52 strain (AID 147);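 also: 0% = growth of vehicle-treated control cultures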; details: S. cerevisiae rad52 mutant growth inhibition, stronger effect = higher value
Summary of the method: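 Measured: yeast growth inhibition. System: strain with a defined DNA damage repair alteration. Reference: vehicle-treated control cultures.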

[5] = NCI Yeast Anticancer Drug Screen. Data for the wt1 strain (AID 149);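 also: 0% = growth of vehicle-treated wt1 cultures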; details: S. cerevisiae wt1 strain (SPY 50644) growth inhibition, stronger effect = higher value
Summary of the method: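 wt1 yeast, compound-treated; % growth inhibition vs vehicle control.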

[6] = NCI Yeast Anticancer Drug Screen. Data for the rad50EPP+ strain (AID 151);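 also: 0% = growth of vehicle-treated control cultures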; details: S. cerevisiae rad50 mutant strain, stronger effect = higher value
Summary of the method: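 One strain with a rad50 alteration (rad50EPP+) was compound-treated, its growth then compared to that of vehicle controls.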

[7] = NCI Yeast Anticancer Drug Screen. Data for the rad50 strain (AID 155);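 also: 0% = growth of vehicle-only cultures of the same strain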; details: S. cerevisiae rad50 strain growth inhibition, stronger effect = higher value
Summary of the method: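 Genetically altered yeast (DNA repair pathway); compound treatment; growth inhibition vs vehicle ctrl.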

[8] = NCI Yeast Anticancer Drug Screen. Data for the mec2-1 strain (AID 157); details: S. cerevisiae mec2-1 strain, stronger effect = higher value
Summary of the method: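 Test agents were screened against the mec2-1 yeast strain, with defined DNA repair or cell cycle alteration. Growth was scored as inhibition against vehicle-only controls.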

[9] = NCI Yeast Anticancer Drug Screen. Data for the rad14 strain (AID 159);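 also: 0% = growth of vehicle-treated control cultures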; details: S. cerevisiae rad14 strain growth inhibition, stronger effect = higher value
Summary of the method: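 Test compounds were applied to a repair-deficient yeast strain. Its growth was then compared with that of cultures given vehicle alone, and inhibition was expressed relative to those controls.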

[10] = NCI Yeast Anticancer Drug Screen. Data for the sgs1 mgt1 strain (AID 161);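 also: 0% = growth of cultures given vehicle only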; details: S. cerevisiae sgs1 mgt1 strain, stronger effect = higher value
Summary of the method: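 Mutant yeast exposed to compound; growth scored against vehicle-only wells.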

[11] = NCI Yeast Anticancer Drug Screen. Data for the CLN2oe strain (AID 163);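 also: 0% = growth of vehicle-only control cultures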; details: S. cerevisiae CLN2oe strain, stronger effect = higher value
Summary of the method: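 Here, growth inhibition in a cell-cycle-altered yeast strain after compound exposure was quantified against vehicle control growth.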

[12] = NCI Yeast Anticancer Drug Screen. Data for the cln2 rad14 strain (AID 165);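 also: 0% = growth equal to vehicle treated cultures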; details: S. cerevisiae cln2 rad14 strain, stronger effect = higher value
Summary of the method: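 Growth of compound-exposed yeast (cln2 rad14 genotype) measured and expressed as inhibition relative to vehicle.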

[13] = NCI Yeast Anticancer Drug Screen. Data for the bub3 strain (AID 167); details: S. cerevisiae bub3 mutant strain, stronger effect = higher value
Summary of the method: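 Yeast carrying a defined mutation is treated with each compound, and growth is compared with that of vehicle-exposed cells to give inhibition.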

[14] = NCI Yeast Anticancer Drug Screen. Data for the wt2 strain (AID 169);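 also: 0% = growth of vehicle-treated yeast cultures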; details: S. cerevisiae wt2 strain growth inhibition, stronger effect = higher value
Summary of the method: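 Genetically defined yeast strains from a DNA-repair/cell-cycle panel were used. Compound-exposed yeast growth was measured, and the inhibition was calculated relative to vehicle treatment.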

[15] = NCI Yeast Anticancer Drug Screen. Data for the mlh1 strain (AID 171);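 also: 0% = growth of vehicle-treated control cultures of the same strain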; details: S. cerevisiae mlh1 strain growth inhibition, stronger effect = higher value
Summary of the method: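 Here the genetically defined yeast mutant is grown with each compound, and the extent to which its growth falls below that of vehicle-exposed cells is reported.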

[16] = at 5.0 µM (retest, dose inferred, filed as 0.5)
[17] = at 50.0 µM (retest, dose inferred, filed as 5.0)

Measured: growth inhibition

CN(NC(=O)/C(=C/c1ccc(O)cc1)NC(=O)c1ccccc1)c1ccnc2cc(Cl)ccc12
inactive: [1]; at 1.2 µM 2% | [1]; at 3.7 µM 4% | [1]; at 11.0 µM 14% | [1]; at 33.0 µM 67% | [2]; [16] 1% | [2]; [17] 2% | [3]; at 1.2 µM 1% | [3]; at 3.7 µM 7% | [3]; at 11.0 µM 45%
active: [1]; at 100.0 µM 83% | [2]; at 50.0 µM 80.3% | [3]; at 33.0 µM 78% | [3]; at 100.0 µM 87%

O=C(Nc1ccc2c(c1)Cc1c-2ccc([N+](=O)[O-])c1F)C(F)(F)F
active: [2]; [17] 79%
inactive: [4]; at 1.2 µM 4% | [4]; at 3.7 µM 4% | [4]; at 11.0 µM 5% | [4]; at 33.0 µM 5% | [4]; at 100.0 µM 3% | [5]; at 1.2 µM 2% | [5]; at 3.7 µM 3% | [5]; at 11.0 µM 7% | [5]; at 33.0 µM 4% | [5]; at 100.0 µM 3% | [6]; at 1.2 µM 9% | [6]; at 3.7 µM 0% | [6]; at 11.0 µM 6% | [6]; at 33.0 µM 11% | [6]; at 100.0 µM 20% | [7]; at 1.2 µM 2% | [7]; at 3.7 µM 4% | [7]; [16] 2% | [7]; at 11.0 µM 4% | [7]; at 33.0 µM 3% | [7]; [17] 11% | [7]; at 50.0 µM 2.95% | [7]; at 100.0 µM 4% | [8]; at 1.2 µM -1% | [8]; at 3.7 µM 0% | [8]; [16] -17% | [8]; at 11.0 µM -1% | [8]; at 33.0 µM 1% | [8]; [17] -11% | [8]; at 50.0 µM 1.35% | [8]; at 100.0 µM 2% | [9]; at 1.2 µM 1% | [9]; at 3.7 µM 1% | [9]; at 11.0 µM 0% | [9]; at 33.0 µM 2% | [9]; at 100.0 µM 2% | [10]; [16] 23% | [10]; [17] 19% | [10]; at 50.0 µM -3.05% | [11]; at 1.2 µM -2% | [11]; at 3.7 µM -3% | [11]; at 11.0 µM -4% | [11]; at 33.0 µM -11% | [11]; at 100.0 µM -4% | [12]; [16] 4% | [12]; [17] 7% | [12]; at 50.0 µM -10.7% | [13]; at 1.2 µM -2% | [13]; at 3.7 µM 1% | [13]; [16] -4% | [13]; at 11.0 µM 1% | [13]; at 33.0 µM 1% | [13]; [17] 12% | [13]; at 50.0 µM 8.35% | [13]; at 100.0 µM -4% | [14]; at 1.2 µM 2% | [14]; at 3.7 µM 0% | [14]; at 11.0 µM 2% | [14]; at 33.0 µM 2% | [14]; at 100.0 µM 0% | [15]; at 1.2 µM 5% | [15]; at 3.7 µM 3% | [15]; at 11.0 µM 3% | [15]; at 33.0 µM 2% | [15]; at 100.0 µM 2% | [1]; at 1.2 µM 1% | [1]; at 3.7 µM 3% | [1]; at 11.0 µM -1% | [1]; at 33.0 µM 1% | [1]; at 100.0 µM 3% | [2]; [16] 62% | [2]; at 50.0 µM 18.4% | [3]; at 1.2 µM 4% | [3]; at 3.7 µM 0% | [3]; at 11.0 µM -25% | [3]; at 33.0 µM 5% | [3]; at 100.0 µM 9%

CC(=O)OCC1OC(O[C@H]2C=C[C@@H](C(=O)OCc3ccccc3)n3c(=O)n(-c4ccccc4)c(=O)n32)C(OC(C)=O)C(OC(C)=O)C1OC(C)=O (some centres undefined)
inactive: [4]; at 1.2 µM 22% | [4]; at 3.7 µM 24% | [4]; at 11.0 µM 14% | [4]; at 33.0 µM 63% | [5]; at 1.2 µM -11% | [5]; at 3.7 µM 2% | [5]; at 11.0 µM -3% | [5]; at 33.0 µM 21% | [5]; at 100.0 µM 29% | [6]; at 1.2 µM -9% | [6]; at 3.7 µM 3% | [6]; at 11.0 µM 2% | [6]; at 33.0 µM 16% | [6]; at 100.0 µM 18% | [7]; at 1.2 µM -14% | [7]; at 3.7 µM 10% | [7]; [16] 39% | [7]; at 11.0 µM 0% | [7]; at 33.0 µM 50% | [7]; at 50.0 µM 59% | [7]; at 100.0 µM 67% | [8]; at 1.2 µM 2% | [8]; at 3.7 µM 9% | [8]; [16] 23% | [8]; at 11.0 µM -8% | [8]; at 33.0 µM 36% | [8]; at 50.0 µM 57% | [8]; at 100.0 µM 59% | [9]; at 1.2 µM -15% | [9]; at 3.7 µM 8% | [9]; at 11.0 µM -8% | [9]; at 33.0 µM 8% | [9]; at 100.0 µM 20% | [10]; [16] 29% | [11]; at 1.2 µM 10% | [11]; at 3.7 µM 22% | [11]; at 11.0 µM 24% | [11]; at 33.0 µM 58% | [12]; [16] 13% | [12]; [17] 33% | [12]; at 50.0 µM 53.6% | [13]; at 1.2 µM -30% | [13]; at 3.7 µM -18% | [13]; [16] 28% | [13]; at 11.0 µM -27% | [13]; at 33.0 µM 24% | [14]; at 1.2 µM -36% | [14]; at 3.7 µM -18% | [14]; at 11.0 µM 19% | [15]; at 1.2 µM -17% | [15]; at 3.7 µM -2% | [15]; at 11.0 µM -23% | [15]; at 33.0 µM 39% | [1]; at 1.2 µM -9% | [1]; at 3.7 µM -15% | [1]; at 11.0 µM -8% | [1]; at 33.0 µM 50% | [2]; at 50.0 µM 28.9% | [3]; at 1.2 µM -6% | [3]; at 3.7 µM 3% | [3]; at 11.0 µM 7% | [3]; at 33.0 µM 59%
active: [4]; at 100.0 µM 77% | [7]; [17] 72% | [8]; [17] 71% | [10]; [17] 78% | [10]; at 50.0 µM 71% | [11]; at 100.0 µM 82% | [13]; [17] 80% | [13]; at 50.0 µM 75.1% | [13]; at 100.0 µM 76% | [14]; at 33.0 µM 98% | [14]; at 100.0 µM 97% | [15]; at 100.0 µM 70% | [1]; at 100.0 µM 77% | [2]; [16] 70% | [2]; [17] 93% | [3]; at 100.0 µM 76%
